Inconclusive results are not listed. Calls of active or inactive are those of the source. How the source made its calls, unless noted: active means hit-call score of the fitted dose curve at least 0.9, where 1 is the maximum; inactive means score below 0.9.
Tests used:
[1] = ATG_NFI_CIS: Attagene CIS-FACTORIAL HepG2 Assay for human Nuclear Factor I (NFI) (AID 2282989); conditions: HepG2 cis-regulatory reporter, NFI response element transcription; actives raise or lower the signal
Summary of the method: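 Reporter transcripts were measured by RT-PCR with fluorescent primer extension and capillary electrophoresis 24 h post-treatment. HepG2 cells carried transiently transfected cis-regulated reporter constructs reporting endogenous factor activity; gain or loss fitted against DMSO baseline.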

[2] = ATG_NF_kB_CIS: Attagene CIS-FACTORIAL HepG2 Assay for human Nuclear Factor Kappa B (NF-kB) (AID 2282991); conditions: HepG2 Attagene cis-factorial NF-kB reporter mRNA; actives raise or lower the signal
Summary of the method: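 HepG2 cells transiently transfected with multiplexed cis-element reporter units measuring endogenous transcription factor activity; reporter mRNA read 24 h after dosing by RT-PCR, fluorescent labelling, HpaI digestion and capillary electrophoresis. Bidirectional fit against DMSO baseline.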

[3] = ATG_NRF2_ARE_CIS: Attagene CIS-FACTORIAL HepG2 Assay for human Nuclear Factor Erythroid 2 Related Factor 2 (NFR2) response to Antioxidant Response Elements (ARE) (AID 2282992); conditions: HepG2 Attagene ARE/NRF2 reporter, transcription factor activity; actives raise or lower the signal;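 on AC50: reporter mRNA level measured by RT-PCR and capillary electrophoresis fluorescence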
Summary of the method: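 Transient MRTU transfection of HepG2; 24 h compound exposure; TriZol RNA, RT with oligo(dT), PCR, 6-FAM primer extension, HpaI cut, CE. Bidirectional fit vs DMSO.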

[4] = ATG_Oct_MLP_CIS: Attagene CIS-FACTORIAL HepG2 Assay for human Octamer-Binding Transcription Factor (Oct) (AID 2282993); conditions: HepG2 Attagene cis-factorial Oct reporter, mRNA; actives raise or lower the signal
Summary of the method: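 Readout is reporter transcript level from RT-PCR with fluorescent primer extension and capillary electrophoresis, fitted in both directions against DMSO. Transfected HepG2 reporter units report endogenous factor activity after 24 h dosing.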

[5] = biological target: Cellular tumor antigen p53 (Homo sapiens) (UniProt P04637); assay: ATG_p53_CIS: Attagene CIS-FACTORIAL HepG2 Assay for human p53 Transcription Factor (AID 2282994); conditions: HepG2 p53 cis-element reporter, Attagene mRNA; actives raise or lower the signal
Cellular tumor antigen p53 (Homo sapiens), sequence (P04637 whole entry, looked up): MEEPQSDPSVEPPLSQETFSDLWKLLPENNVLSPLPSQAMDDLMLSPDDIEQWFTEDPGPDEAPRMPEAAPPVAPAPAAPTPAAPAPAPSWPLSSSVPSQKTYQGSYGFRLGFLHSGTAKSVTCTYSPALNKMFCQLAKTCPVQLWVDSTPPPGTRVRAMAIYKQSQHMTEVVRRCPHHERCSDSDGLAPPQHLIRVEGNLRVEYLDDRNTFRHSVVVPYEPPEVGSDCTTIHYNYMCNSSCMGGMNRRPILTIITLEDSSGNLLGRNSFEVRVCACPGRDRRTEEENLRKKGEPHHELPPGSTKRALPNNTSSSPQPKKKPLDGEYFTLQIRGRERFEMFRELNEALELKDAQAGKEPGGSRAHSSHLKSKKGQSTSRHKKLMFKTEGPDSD
Summary of the method: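 HepG2, transient MRTU transfection (cis promoter elements, endogenous TFs); 24 h dosing; RNA isolation, RT-PCR, 6-FAM primer extension, HpaI digest, CE fluorescence; bidirectional fit vs DMSO.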

[6] = biological target: human Peroxisome Proliferator-activated Receptor alpha (PPARa), PPARA (gene 5465) (UniProt Q07869); assay: ATG_PPARa_TRANS: Attagene TRANS-FACTORIAL HepG2 Assay for human Peroxisome Proliferator-activated Receptor alpha (PPARa) (AID 2283001; active means hit-call score of the fitted dose curve at least 0.9, where 1 is the maximum;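 on AC50: potency for gain of reporter signal over DMSO so agonist or activator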)
human Peroxisome Proliferator-activated Receptor alpha (PPARa), PPARA (gene 5465), sequence (Q07869 whole entry, looked up, the tested form may be a part): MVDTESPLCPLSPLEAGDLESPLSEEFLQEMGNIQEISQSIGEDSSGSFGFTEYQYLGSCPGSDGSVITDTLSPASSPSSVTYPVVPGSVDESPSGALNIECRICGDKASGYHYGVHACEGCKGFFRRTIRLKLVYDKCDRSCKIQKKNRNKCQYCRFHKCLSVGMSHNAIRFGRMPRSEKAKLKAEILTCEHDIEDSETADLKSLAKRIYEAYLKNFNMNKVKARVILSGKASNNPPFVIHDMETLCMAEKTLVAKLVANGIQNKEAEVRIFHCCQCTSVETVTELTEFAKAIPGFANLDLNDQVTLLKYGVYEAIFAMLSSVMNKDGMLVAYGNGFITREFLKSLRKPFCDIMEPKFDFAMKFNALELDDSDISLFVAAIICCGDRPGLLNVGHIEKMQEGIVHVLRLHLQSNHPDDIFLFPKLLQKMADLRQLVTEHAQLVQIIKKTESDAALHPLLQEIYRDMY
Summary of the method: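 HepG2 cells transiently transfected with multiplexed GAL4-UAS reporter units and chimeric NR-Gal4 constructs were dosed for 24 h. Reporter mRNA was measured by RT-PCR with fluorescent labelling and capillary electrophoresis; gain of signal fitted against DMSO.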

[7] = biological target: human Peroxisome Proliferator-activated Receptor delta (PPARd), PPARD (gene 5467) (UniProt Q03181); assay: ATG_PPARd_TRANS: Attagene TRANS-FACTORIAL HepG2 Assay for human Peroxisome Proliferator-activated Receptor delta (PPARd) (AID 2283002; active means hit-call score of the fitted dose curve at least 0.9, where 1 is the maximum)
human Peroxisome Proliferator-activated Receptor delta (PPARd), PPARD (gene 5467), sequence (Q03181 whole entry, looked up, the tested form may be a part): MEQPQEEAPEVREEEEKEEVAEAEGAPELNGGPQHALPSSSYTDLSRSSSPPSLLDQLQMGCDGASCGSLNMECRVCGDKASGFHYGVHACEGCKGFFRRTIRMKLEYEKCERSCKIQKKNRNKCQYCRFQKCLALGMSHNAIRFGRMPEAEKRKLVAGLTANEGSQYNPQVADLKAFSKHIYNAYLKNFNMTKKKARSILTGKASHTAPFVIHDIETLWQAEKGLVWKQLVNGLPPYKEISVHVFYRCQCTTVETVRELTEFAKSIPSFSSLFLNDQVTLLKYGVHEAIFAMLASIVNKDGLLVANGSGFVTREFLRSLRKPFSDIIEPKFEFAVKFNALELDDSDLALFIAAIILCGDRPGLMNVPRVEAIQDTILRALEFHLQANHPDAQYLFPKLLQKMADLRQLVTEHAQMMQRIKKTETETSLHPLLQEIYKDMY
Summary of the method: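 HepG2 cells transiently transfected with multiplexed GAL4-UAS reporter units and exogenous chimeric NR-Gal4 proteins; 24 h compound exposure. Reporter mRNA measured by RT-PCR, 6-FAM labelling, HpaI digestion and capillary electrophoresis; gain of signal versus DMSO.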

[8] = biological target: Peroxisome proliferator-activated receptor gamma (Homo sapiens) (UniProt P37231); assay: ATG_PPARg_TRANS: Attagene TRANS-FACTORIAL HepG2 Assay for human Peroxisome Proliferator-activated Receptor-gamma (PPARg) (AID 2283007; active means hit-call score of the fitted dose curve at least 0.9, where 1 is the maximum)
Peroxisome proliferator-activated receptor gamma (Homo sapiens), sequence (P37231 whole entry, looked up, the tested form may be a part): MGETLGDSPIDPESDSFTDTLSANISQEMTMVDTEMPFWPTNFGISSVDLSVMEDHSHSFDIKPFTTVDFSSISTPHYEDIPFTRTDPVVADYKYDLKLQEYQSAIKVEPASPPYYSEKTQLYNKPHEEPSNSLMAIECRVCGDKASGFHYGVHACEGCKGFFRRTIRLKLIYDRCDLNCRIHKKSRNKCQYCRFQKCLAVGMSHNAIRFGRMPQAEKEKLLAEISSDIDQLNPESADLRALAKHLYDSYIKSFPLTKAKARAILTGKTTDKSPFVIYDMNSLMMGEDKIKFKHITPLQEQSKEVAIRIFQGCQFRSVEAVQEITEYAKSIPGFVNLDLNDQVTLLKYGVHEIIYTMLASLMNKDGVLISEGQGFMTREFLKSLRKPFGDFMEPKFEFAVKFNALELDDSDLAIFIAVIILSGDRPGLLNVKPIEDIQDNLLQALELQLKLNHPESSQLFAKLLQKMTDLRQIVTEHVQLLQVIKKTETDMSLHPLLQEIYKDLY
Summary of the method: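 HepG2 cells transiently transfected with multiplexed GAL4-UAS reporter units and exogenous chimeric NR-Gal4 proteins; reporter mRNA quantified after 24 h compound exposure by RT-PCR, fluorescent labelling, HpaI digestion and capillary electrophoresis; gain-of-signal fitted versus DMSO baseline.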

[9] = BSK_3C_TissueFactor: BioMAP Diversity Plus: 3C Assay for Tissue Factor Biomarker Activity (AID 2282997); conditions: BioMAP 3C HUVEC, tissue factor biomarker readout; actives raise or lower the signal
Summary of the method: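 Dosing of human umbilical vein endothelial cells preceded a 24 h incubation. Tissue Factor was then read by ELISA, with increases and decreases both scored relative to DMSO controls.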

[10] = BSK_3C_uPAR: BioMAP Diversity Plus: 3C Assay for Urokinase-type plasminogen activator receptor (uPAR) Biomarker Activity (AID 2282998); conditions: BioMAP 3C HUVEC, uPAR biomarker ELISA; actives raise or lower the signal
Summary of the method: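 Cell-surface uPAR on HUVEC (3C system) read by ELISA at 24 h post-treatment, with DMSO as baseline and fitting in both directions. Parallel cultures stained with SRB to flag overt cytotoxicity.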

[11] = BSK_3C_VCAM1: BioMAP Diversity Plus: 3C Assay for Vascular cell adhesion molecule 1 (VCAM1) Biomarker Activity (AID 2282999); conditions: BioMAP 3C HUVEC, VCAM1 ELISA, cytokine-stimulated; actives raise or lower the signal
Summary of the method: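 Human umbilical vein endothelial cells were dosed with compound for 24 h, after which cell-surface VCAM-1 was quantified by ELISA. Bidirectional curve fitting used DMSO as negative control and activity baseline.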

[12] = BSK_4H_Eotaxin3: BioMAP Diversity Plus: 4H Assay for Eotaxin 3 Biomarker Activity (AID 2283000); conditions: primary human endothelial cells (HUVEC); actives raise or lower the signal
Summary of the method: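 Human umbilical vein endothelial cells (BSK_4H system) dosed with test chemical; Eotaxin-3 (CCL26) measured by ELISA 24 h after dosing. Bidirectional curve fitting relative to DMSO negative control as baseline.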

[13] = read-out: Intercellular Adhesion Molecule 1 (ICAM1), ICAM1 (gene 3383); assay: BSK_3C_ICAM1: BioMAP Diversity Plus: 3C Assay for Intercellular Adhesion Molecule 1 (ICAM1) Biomarker Activity (AID 2283003); conditions: primary human endothelial cells (HUVEC); actives raise or lower the signal
Summary of the method: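 Human vascular endothelial primary cells, 3C conditions, 24 h treatment. ICAM-1 by ELISA.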

[14] = biological target: human Retinoic Acid Receptor beta (RARb), RARB (gene 5915) (UniProt P10826); assay: ATG_RARb_TRANS: Attagene TRANS-FACTORIAL HepG2 Assay for human Retinoic Acid Receptor beta (AID 2283004; active means hit-call score of the fitted dose curve at least 0.9, where 1 is the maximum)
human Retinoic Acid Receptor beta (RARb), RARB (gene 5915), sequence (P10826 whole entry, looked up, the tested form may be a part): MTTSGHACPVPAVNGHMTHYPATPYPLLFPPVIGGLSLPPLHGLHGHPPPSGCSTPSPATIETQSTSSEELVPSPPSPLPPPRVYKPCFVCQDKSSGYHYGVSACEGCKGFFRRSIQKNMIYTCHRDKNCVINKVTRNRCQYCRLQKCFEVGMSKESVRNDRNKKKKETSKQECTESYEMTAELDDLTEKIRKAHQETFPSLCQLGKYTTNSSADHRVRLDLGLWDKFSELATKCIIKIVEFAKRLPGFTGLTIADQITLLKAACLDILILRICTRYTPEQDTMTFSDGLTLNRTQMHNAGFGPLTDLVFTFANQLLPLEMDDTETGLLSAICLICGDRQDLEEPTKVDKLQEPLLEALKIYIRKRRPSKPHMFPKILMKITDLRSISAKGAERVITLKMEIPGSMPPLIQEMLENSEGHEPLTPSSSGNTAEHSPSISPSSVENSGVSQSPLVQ
Summary of the method: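 Induction of reporter mRNA from a chimeric RARb-Gal4 construct was measured by RT-PCR, FAM labelling, HpaI digestion and capillary electrophoresis. Measurements followed 24 h compound treatment of transiently transfected human HepG2 liver cells, with DMSO as baseline.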

[15] = BSK_3C_Proliferation: Cell Proliferation Assessment in the BioMAP Diversity Plus: 3C Assay (AID 2283006); conditions: primary human endothelial cells (HUVEC);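 on AC50: potency may reflect either rise or fall in cell number versus DMSO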
Summary of the method: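 Proliferation of human vascular endothelial primary cells after 48 h dosing, quantified as SRB-stained protein at 560 nm relative to DMSO.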

[16] = biological target: Nuclear receptor subfamily 1 group I member 2 (Homo sapiens) (UniProt O75469); assay: ATG_PXR_TRANS: Attagene TRANS-FACTORIAL HepG2 Assay for human Pregnane X Receptor (PXR) (AID 2283008; active means hit-call score of the fitted dose curve at least 0.9, where 1 is the maximum)
Nuclear receptor subfamily 1 group I member 2 (Homo sapiens), sequence (O75469 whole entry, looked up, the tested form may be a part): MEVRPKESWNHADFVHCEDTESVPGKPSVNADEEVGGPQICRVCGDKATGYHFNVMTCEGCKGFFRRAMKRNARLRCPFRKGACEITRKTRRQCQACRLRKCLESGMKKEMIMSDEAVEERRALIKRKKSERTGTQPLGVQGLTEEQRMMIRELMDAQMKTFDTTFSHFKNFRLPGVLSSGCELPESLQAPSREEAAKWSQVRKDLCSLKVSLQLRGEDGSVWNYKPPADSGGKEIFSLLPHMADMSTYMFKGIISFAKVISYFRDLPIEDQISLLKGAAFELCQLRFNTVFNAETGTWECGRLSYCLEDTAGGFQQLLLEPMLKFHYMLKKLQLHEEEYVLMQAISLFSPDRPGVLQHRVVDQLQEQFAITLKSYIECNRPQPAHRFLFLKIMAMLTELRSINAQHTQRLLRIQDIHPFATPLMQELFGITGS
Summary of the method: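 Read-out is fluorescence of labelled reporter cDNA fragments separated by capillary electrophoresis after RT-PCR and HpaI digestion. Source: HepG2 cells carrying PXR-GAL4/UAS reporter constructs, treated 24 h; activity fitted upward relative to DMSO.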

[17] = biological target: human Retinoic Acid Receptor gamma (RARg), RARG (gene 5916) (UniProt P13631); assay: ATG_RARg_TRANS: Attagene TRANS-FACTORIAL HepG2 Assay for human Retinoic Acid Receptor gamma (RARg) (AID 2283009; active means hit-call score of the fitted dose curve at least 0.9, where 1 is the maximum)
human Retinoic Acid Receptor gamma (RARg), RARG (gene 5916), sequence (P13631 whole entry, looked up, the tested form may be a part): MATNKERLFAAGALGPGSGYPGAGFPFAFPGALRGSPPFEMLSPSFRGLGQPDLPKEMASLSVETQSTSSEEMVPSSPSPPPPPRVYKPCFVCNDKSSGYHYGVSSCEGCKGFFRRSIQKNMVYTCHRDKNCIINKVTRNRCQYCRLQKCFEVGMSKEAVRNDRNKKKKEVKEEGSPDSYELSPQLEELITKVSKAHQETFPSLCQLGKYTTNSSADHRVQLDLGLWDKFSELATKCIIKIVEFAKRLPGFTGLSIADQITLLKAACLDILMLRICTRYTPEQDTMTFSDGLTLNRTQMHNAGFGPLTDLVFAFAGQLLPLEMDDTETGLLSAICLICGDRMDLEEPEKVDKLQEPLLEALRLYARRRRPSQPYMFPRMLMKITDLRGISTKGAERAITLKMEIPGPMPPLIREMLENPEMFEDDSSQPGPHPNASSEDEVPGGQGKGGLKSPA
Summary of the method: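 HepG2, RARg-GAL4 TRANS system, 24 h exposure; reporter mRNA by RT-PCR + CE fluorescence; increase over DMSO.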

[18] = biological target: human RAR-related Orphan Receptor beta (RORb), RORB (gene 6096) (UniProt Q92753); assay: ATG_RORb_TRANS: Attagene TRANS-FACTORIAL HepG2 Assay for human RAR-related Orphan Receptor beta (RORb) (AID 2283010; active means hit-call score of the fitted dose curve at least 0.9, where 1 is the maximum)
human RAR-related Orphan Receptor beta (RORb), RORB (gene 6096), sequence (Q92753 whole entry, looked up, the tested form may be a part): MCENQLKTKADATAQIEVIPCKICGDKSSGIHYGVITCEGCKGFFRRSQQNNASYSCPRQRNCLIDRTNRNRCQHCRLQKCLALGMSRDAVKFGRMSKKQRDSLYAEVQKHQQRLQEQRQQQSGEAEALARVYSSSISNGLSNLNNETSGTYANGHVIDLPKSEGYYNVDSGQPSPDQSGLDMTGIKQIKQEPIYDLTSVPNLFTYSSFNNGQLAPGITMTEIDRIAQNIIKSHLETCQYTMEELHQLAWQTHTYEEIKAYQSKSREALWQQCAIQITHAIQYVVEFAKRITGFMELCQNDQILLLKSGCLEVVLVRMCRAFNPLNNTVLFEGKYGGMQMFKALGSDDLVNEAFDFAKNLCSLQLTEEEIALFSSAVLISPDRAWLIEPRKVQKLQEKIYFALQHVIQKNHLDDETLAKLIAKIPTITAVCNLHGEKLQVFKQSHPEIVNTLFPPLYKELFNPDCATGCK
Summary of the method: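 In this TRANS-format test, human HepG2 cells express chimeric NR-Gal4 fusion proteins driving GAL4-UAS reporters. After 24 h dosing, reporter transcripts are measured by fluorescent RT-PCR/capillary electrophoresis, with DMSO as negative control.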

[19] = biological target: Myc proto-oncogene protein (Homo sapiens) (UniProt P01106); assay: ATG_Myc_CIS: Attagene CIS-FACTORIAL HepG2 Assay for human Myelocytomatosis (Myc) Proto-Oncogene Transcription Factor (AID 2282990); conditions: HepG2, Attagene cis-reporter transcription factor activity; actives raise or lower the signal
Myc proto-oncogene protein (Homo sapiens), sequence (P01106 whole entry, looked up): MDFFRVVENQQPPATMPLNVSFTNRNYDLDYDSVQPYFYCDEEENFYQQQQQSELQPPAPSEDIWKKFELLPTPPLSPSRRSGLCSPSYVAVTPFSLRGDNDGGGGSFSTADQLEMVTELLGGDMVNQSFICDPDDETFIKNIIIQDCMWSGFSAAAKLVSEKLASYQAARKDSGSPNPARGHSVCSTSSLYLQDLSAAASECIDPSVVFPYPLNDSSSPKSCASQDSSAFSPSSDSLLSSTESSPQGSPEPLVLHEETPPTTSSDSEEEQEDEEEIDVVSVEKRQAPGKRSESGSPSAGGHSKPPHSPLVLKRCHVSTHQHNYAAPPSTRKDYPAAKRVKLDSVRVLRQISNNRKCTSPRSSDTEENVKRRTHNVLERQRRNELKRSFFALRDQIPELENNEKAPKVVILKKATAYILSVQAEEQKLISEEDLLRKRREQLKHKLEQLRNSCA
Summary of the method: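 HepG2 cells transiently transfected with multiple cis-promoter-driven reporter transcription units, so endogenous TF activity is read. After 24 h compound exposure, reporter mRNA was quantified by RT-PCR, 6-FAM labelling, HpaI digestion and capillary electrophoresis; bidirectional fit versus DMSO.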

[20] = biological target: Retinoic acid receptor alpha (Homo sapiens) (UniProt P10276); assay: ATG_RARa_TRANS: Attagene TRANS-FACTORIAL HepG2 Assay for human Retinoic Acid Receptor alpha (RARa) (AID 2283005; active means hit-call score of the fitted dose curve at least 0.9, where 1 is the maximum)
Retinoic acid receptor alpha (Homo sapiens), sequence (P10276 whole entry, looked up, the tested form may be a part): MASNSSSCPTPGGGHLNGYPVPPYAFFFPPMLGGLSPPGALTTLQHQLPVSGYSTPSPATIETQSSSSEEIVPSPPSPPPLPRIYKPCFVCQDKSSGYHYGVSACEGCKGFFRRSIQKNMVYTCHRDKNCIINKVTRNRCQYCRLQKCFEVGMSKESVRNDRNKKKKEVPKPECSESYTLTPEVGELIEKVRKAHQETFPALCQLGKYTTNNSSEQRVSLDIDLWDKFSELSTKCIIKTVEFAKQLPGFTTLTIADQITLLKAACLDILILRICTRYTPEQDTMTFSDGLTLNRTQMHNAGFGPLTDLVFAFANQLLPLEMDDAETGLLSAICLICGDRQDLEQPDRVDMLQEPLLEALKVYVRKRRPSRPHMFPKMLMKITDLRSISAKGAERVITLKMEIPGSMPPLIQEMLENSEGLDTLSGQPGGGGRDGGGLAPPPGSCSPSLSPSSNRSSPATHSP
Summary of the method: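 HepG2 cells transiently transfected with multiple reporter units expressing chimeric RARα-GAL4 fusion, with GAL4-UAS-driven reporters. After 24 h compound exposure, reporter mRNA induction quantified by RT-PCR and capillary electrophoresis with fluorescent labeling; gain-of-signal fitted relative to DMSO control.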

Measured: AC50

CCCCOCCOCCSC#N
active: [3] 16.7 µM | [8] 19.8 µM
inactive: [1] | [2] | [4] | [5] | [6] | [7]

CNC[C@H](O)c1cccc(O)c1
inactive: [1] | [2] | [3] | [4] | [5] | [9] | [10] | [11] | [12] | [13] | [14] | [15] | [16] | [17] | [18]

CCCc1c(OCCCOc2ccc(OCC(=O)O)cc2)ccc(C(C)=O)c1O
active: [6] 0.322 µM | [7] 0.0841 µM | [8] 0.195 µM | [16] 26.6 µM
inactive: [1] | [2] | [3] | [4] | [5]

Cc1ccc2n[nH]nc2c1
inactive: [19] | [2] | [3] | [4] | [5] | [9] | [10] | [11] | [12] | [6] | [7] | [13] | [15] | [16]

O=C(O)c1ccc([N+](=O)[O-])cc1
inactive: [1] | [2] | [3] | [4] | [5] | [9] | [10] | [11] | [12] | [13] | [15]

O=C(O)CN(CCN(CC(=O)O)CC(=O)O)CCN(CC(=O)O)CC(=O)O
inactive: [1] | [2] | [3] | [4] | [5] | [6] | [7] | [14] | [20] | [8] | [17] | [18]

CC(=O)Nc1ccc(CC(=O)O)cc1
inactive: [1] | [3] | [4] | [5] | [6] | [8] | [18]

CCCC(=O)OCCC(C)CCC=C(C)C (stereo unspecified)
inactive: [1] | [6] | [16] | [18]
active: [2] 72 µM | [3] 78.7 µM | [4] 100 µM

Cc1ccc(Nc2ccc(O)c3c2C(=O)c2ccccc2C3=O)cc1
inactive: [19] | [2] | [4] | [5] | [10] | [11] | [12] | [6] | [7] | [13] | [15] | [16]
active: [3] 5.13 µM | [9] 1.13 µM

Cc1ccc(C=O)cc1
inactive: [1] | [2] | [3] | [4] | [5] | [6] | [16] | [18]

CC1(C)C(=O)N(Br)C(=O)N1Cl
active: [3] 100 µM
inactive: [1] | [2] | [4] | [5] | [6] | [7] | [20] | [8]

CC1COc2ccccc2N1C(=O)C(Cl)Cl (stereo unspecified)
inactive: [1] | [2] | [9] | [7] | [13] | [8]
active: [3] 6.61 µM | [4] 30.6 µM | [10] 5.99 µM | [11] 11.3 µM | [12] 7.09 µM | [15] 5.24 µM | [16] 6.46 µM

Cc1ccc(O)c(C(C)(C)C)c1
inactive: [1] | [5] | [7] | [18]
active: [2] 100 µM | [3] 25.2 µM | [4] 143 µM | [9] 36.7 µM | [10] 20 µM | [11] 30 µM | [12] 35 µM | [13] 33.7 µM | [15] 15.1 µM | [16] 19.1 µM

Reference: PubChem BioAssay (EPA / NIEHS)
